According to PubChem BioAssay (EPA / NIEHS):
Active and inactive are the calls of the source. The calls were made as follows: active = hit-call score of the fitted dose curve at least 0.9, where 1 is the maximum; inactive = score below 0.9.

assay: ATG_NFI_CIS: Attagene CIS-FACTORIAL HepG2 Assay for human Nuclear Factor I (NFI) (AID 2282989); conditions: HepG2 cis-regulatory reporter, NFI response element transcription; actives raise or lower the signal
Method: ATG_CIS is a cell-based, multiplexed-readout assay that uses HepG2, a human liver cell line, with measurements taken at 24 hours after chemical dosing in a 24-well plate.ATG_NFI_CIS is one of 52 assay component(s) measured or calculated from the ATG_CIS assay. It is designed to make measurements of mRNA induction, a form of inducible reporter, as detected with fluorescence intensity signals by Reverse transcription polymerase chain reaction (RT-PCR) and Capillary electrophoresis technology.Data from the assay component ATG_NFI_CIS was analyzed into 1 assay endpoint. This assay endpoint, ATG_NFI_CIS, was analyzed with bidirectional fitting relative to DMSO as the negative control and baseline of activity. Using a type of inducible reporter, measures of mRNA for gain or loss-of-signal activity can be used to understand the reporter gene at the transcription factor-level as they relate to the gene NFIA. Furthermore, this assay endpoint can be referred to as a primary readout, because this assay has produced multiple assay endpoints where this one serves a reporter gene function. To generalize the intended target to other relatable targets, this assay endpoint is annotated to the dna binding intended target family, where the subfamily is nuclear factor I.
Human liver HepG2 cells are transiently transfected with multiple reporter transcription units (MRTUs) in 6-well plates using FuGene 6 reagent (Roche; 3 ml FuGene/1 mg DNA). The MRTU constructs are regulated by a cis-regulating element (promoter). […] A major difference between the CIS and TRANS system is that in CIS activities of endogenous TFs are measured, whereas the TRANS assay evaluates changes in activities of exogenous, chimeric NR-Gal4 proteins. […] At the end of 24 hour incubation, total RNA was isolated using TriZol reagent (Invitrogen). The isolated RNA is then reverse-transcribed using oligo(dT) primer and Mo-MLV reverse transcriptase (Invitrogen) with DNAse I (Ambion) treatment for 30 min. The one-tenth of the produced cDNA was amplified by PCR using Taq DNA polymerase (Invitrogen) and two reporter sequence-specific primers. The PCR products were fluorescently labeled by primer extension with 6-arboxyfluorescein (6-FAM) 5'-labeled reporter sequence-specific primer (2 min at 95 C, 20 s at 68 C and 10 min at 72 C) and these products were digested with 5U of HpaI (New England Biolabs) for 2h at 37 C. The fragments were purified using Qiaquick PCR columns (Qiagen), analyzed on an ABI 3130xL genetic analyzer (Applied Biosystems) with peak positions identified by using a set of X-rhodamine (ROX)-labeled MapMarker1000 molecular weight standards (BioVentures). The raw capillary electrophoresis data was processed using Attagraph software (Attagene).

outcome, inactive:
C=C(C)[C@@H]1CC=C(C)C(=O)C1, C=C(CC(=O)O)C(=O)O, C=C(C)CNCC, CC(=O)CC(=O)Nc1ccc(C)cc1C, CCCCCCC(O)CCCCCCCCCCC(=O)O (stereo not given), CCCCSCCCC, O=C1OC[C@H](Cc2cccc(O)c2)[C@H]1Cc1cccc(O)c1, O=c1[nH]c(=O)c2cn[nH]c2[nH]1, CC(C)(C)C1=CC(=O)C(C(C)(C)C)=CC1=O, CN(c1nccc(=O)[nH]1)C1CCN(c2nc3ccccc3n2Cc2ccc(F)cc2)CC1, CCC(C)=O, CCCCCCOC(=O)CCC, CN(C)CCOC(C)(c1ccccc1)c1ccccn1 (stereo not given), CS(=O)(=O)OCCCCOS(C)(=O)=O, CC(=O)O[C@@H]1CC2CCC1(C)C2(C)C (stereo not given in full), COc1cccc(OC)c1O, IC(I)I, CCc1ccc(O)cc1, CN(C)c1cccc(O)c1, CC(C=O)Cc1ccc(C(C)(C)C)cc1 (stereo not given), C=C(C)C(=O)OCCOCCOCCOC(=O)C(=C)C, C=CCOC(=O)CCCCCC, OCCc1ccccc1, c1ccc2[nH]cnc2c1, COc1ccc(OC)c(N=Nc2c(O)ccc3ccccc23)c1, CC(C)CCCCCCCCCCCCCCC(=O)O, Nc1ccc2cc(S(=O)(=O)O)cc(O)c2c1N=Nc1ccccc1C(F)(F)F, Cc1c(OCC(F)(F)F)ccnc1CS(=O)c1nc2ccccc2[nH]1 (stereo not given), CCCCCc1ccco1, CCN(CCN)c1cccc(C)c1, CCCC1O[C@@H]2C[C@H]3[C@@H]4CCC5=CC(=O)C=C[C@]5(C)[C@H]4[C@@H](O)C[C@]3(C)[C@]2(C(=O)CO)O1 (stereo not given in full), CC(C)=CCCC(C)CCOC=O (stereo not given), COc1cc(Cl)c(OC)cc1N, CS(C)=O, BrCc1cccc(Oc2ccccc2)c1, Cc1c(C2(c3cc(Br)c(O)c(Br)c3C)OS(=O)(=O)c3ccccc32)cc(Br)c(O)c1Br, COCCOC(=O)c1ccccc1C(=O)OCCOC

AC50, active:
C=Cc1ccncc1 21.8 µM, C[C@H]1O[C@@H](O[C@H]2[C@@H](O)C[C@H](O[C@H]3[C@@H](O)C[C@H](O[C@H]4CC[C@@]5(C)[C@H](CC[C@@H]6[C@@H]5C[C@@H](O)[C@]5(C)[C@@H](C7=CC(=O)OC7)CC[C@]65O)C4)O[C@@H]3C)O[C@@H]2C)C[C@H](O)[C@@H]1O 0.0705 µM, CSc1c(Cl)c(Cl)c(Cl)c(Cl)c1Cl 154 µM
